# Screening data from PubChem.
# Calb FLC: affects C. albicans growth with fluconazole | C. albicans CaCi-2 (fluconazole-resistant clinical isolate) + fluconazole, Alamar Blue growth, 48 h | growth inhibition, % (test concentration not listed) | 0.57% of 300,000 active;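 active = growth inhibition above about 58% in most replicates, limit read from the data, passing the limit was not always enough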;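 also: all wells also contain fluconazole at 8 µg/ml as a sub-toxic cotreatment; 0% = median of DMSO wells and 100% = median of geldanamycin control wells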
# PfM18AAP inh: blocks P. falciparum M18 aspartyl aminopeptidase. inhibition, % at 7.35 µM. 1.2% of 290,000 active. recombinant PfM18AAP, H-Glu-NHMec fluorogenic cleavage. AID 1822;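 active = inhibition above the campaign mean inhibition over all tested compounds plus 3 SD, cut at about 28% in these data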;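 also: 0% = plate median of test compound wells and 100% = 2 mM ZnCl2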
# Rin1 Abl inh: blocks binding of human Rin1 to Abl. P00519+Q13671. TR-FRET Rin1/Abl binding, biochemical. inhibition, % at 7.35 µM. 0.4% of 360,000 active; in the data active = inhibition above about 5%, passing the limit was not always enough
# Target sequence (P00519 whole entry, looked up): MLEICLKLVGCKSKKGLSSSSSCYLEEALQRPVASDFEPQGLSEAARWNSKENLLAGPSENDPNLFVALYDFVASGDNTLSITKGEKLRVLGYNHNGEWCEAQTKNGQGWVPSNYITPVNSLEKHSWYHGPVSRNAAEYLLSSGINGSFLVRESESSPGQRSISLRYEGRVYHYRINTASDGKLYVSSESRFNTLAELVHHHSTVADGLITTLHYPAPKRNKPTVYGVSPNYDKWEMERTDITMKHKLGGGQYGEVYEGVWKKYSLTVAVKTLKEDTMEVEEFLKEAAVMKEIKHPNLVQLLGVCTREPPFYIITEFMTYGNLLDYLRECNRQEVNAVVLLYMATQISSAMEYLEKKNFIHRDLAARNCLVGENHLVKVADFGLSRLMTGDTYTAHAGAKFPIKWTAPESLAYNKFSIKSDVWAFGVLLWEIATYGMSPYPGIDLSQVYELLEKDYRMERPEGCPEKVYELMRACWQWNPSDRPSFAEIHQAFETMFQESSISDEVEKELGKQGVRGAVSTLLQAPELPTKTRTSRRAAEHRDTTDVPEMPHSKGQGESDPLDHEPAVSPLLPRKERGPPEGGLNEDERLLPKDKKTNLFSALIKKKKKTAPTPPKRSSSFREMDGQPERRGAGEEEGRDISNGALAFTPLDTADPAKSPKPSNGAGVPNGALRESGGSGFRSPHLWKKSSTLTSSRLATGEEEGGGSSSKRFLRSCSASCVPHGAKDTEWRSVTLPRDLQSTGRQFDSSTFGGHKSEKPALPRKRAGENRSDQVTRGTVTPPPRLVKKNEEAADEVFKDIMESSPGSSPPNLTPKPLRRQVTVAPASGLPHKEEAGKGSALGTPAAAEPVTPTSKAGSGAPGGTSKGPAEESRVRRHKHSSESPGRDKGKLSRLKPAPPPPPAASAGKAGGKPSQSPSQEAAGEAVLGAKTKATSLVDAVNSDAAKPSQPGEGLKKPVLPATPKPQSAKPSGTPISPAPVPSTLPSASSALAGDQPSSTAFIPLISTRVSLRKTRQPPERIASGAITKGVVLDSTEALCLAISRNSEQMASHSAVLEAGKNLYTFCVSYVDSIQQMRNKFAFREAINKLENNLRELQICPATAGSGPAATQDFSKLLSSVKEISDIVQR
# Target sequence (Q13671 whole entry, looked up): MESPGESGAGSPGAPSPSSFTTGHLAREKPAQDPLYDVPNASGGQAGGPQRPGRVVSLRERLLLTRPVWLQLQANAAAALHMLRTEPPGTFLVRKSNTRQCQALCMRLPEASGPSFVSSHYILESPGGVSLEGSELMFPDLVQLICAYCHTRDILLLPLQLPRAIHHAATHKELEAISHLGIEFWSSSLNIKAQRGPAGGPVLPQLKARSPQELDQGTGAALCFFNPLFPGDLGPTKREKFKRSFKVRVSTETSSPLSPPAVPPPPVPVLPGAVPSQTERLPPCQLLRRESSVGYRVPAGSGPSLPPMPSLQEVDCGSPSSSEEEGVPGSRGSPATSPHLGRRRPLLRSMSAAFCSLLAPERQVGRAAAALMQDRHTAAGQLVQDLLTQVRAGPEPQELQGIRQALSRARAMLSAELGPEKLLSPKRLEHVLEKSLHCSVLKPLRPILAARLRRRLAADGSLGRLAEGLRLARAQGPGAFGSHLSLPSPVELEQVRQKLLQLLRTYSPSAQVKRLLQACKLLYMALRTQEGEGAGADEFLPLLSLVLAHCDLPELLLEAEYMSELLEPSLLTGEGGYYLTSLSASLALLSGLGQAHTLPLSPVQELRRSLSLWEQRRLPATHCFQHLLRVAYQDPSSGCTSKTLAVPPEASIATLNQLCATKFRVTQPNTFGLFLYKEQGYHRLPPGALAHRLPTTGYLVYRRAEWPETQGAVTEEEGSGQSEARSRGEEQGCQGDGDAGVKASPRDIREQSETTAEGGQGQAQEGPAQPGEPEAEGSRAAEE
# CTSL1 counter: blocks F. hepatica cathepsin L1 in PFM18AAP counter-screen; recombinant F. hepatica cathepsin L1, Z-Leu-Arg-MCA fluorescence; AID 1906; 0.49% of 300,000 active; inhibition, % at 5.96 µM;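 active = inhibition above the mean of all tested compounds plus 3 SD, set per screening campaign, cut at about 17% in these data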;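 also: 0% = plate median of test compound wells and 100% = 1 µM Z-Phe-Ala-diazomethylketone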
# Starred values were filed as active, the others as inactive; . = no result given. This is a sample that favours compounds with a hit; in the whole collection about 2.1% have one here.
SMILES,Calb FLC,PfM18AAP inh,Rin1 Abl inh,CTSL1 counter
CCCCn1c(NC(=O)c2ccc(F)cc2)c(C#N)c2nc3ccccc3nc21,0.2,.,.,-5.4
COc1ccc(OC)c(/C=N/NC(=O)CCc2ccc(O)c(O)c2)c1,-3.2,31.3*,-4.1,-3.8
CCOc1cc(C2CC(=O)N3CN(C4CCCCC4)CSC3=C2C#N)ccc1O (centres undefined),-4.6,30.7*,1.8,79.6*
COc1cc(OC)nc(NC(=O)NS(=O)(=O)c2ccccc2Cl)n1,6.8,-1.8,-1.4,1.1
CCN(CC)S(=O)(=O)c1ccc(N2CCCC2)c(NC(=O)CC(C)(C)C)c1,2.5,8.1,2.7,19.8*
Brc1ccc(CNc2cc3c(cc2Br)OCCO3)cc1,-12.3,3.4,-0.8,0.1
Cc1cc(Br)ccc1NC(=O)CN(C)C(=O)COc1cccc2c1OC(C)(C)C2,-0.7,.,1.4,-2.2
CCOC(=O)C(C(=O)OCC)N(C#N)c1nc(SC)nc(N(C)C)n1,-1.5,-7.5,-3.1,85.6*
O=C(Nc1ccncc1)c1ccc(Br)cc1,92.7*,-10.2,-2.5,-2.1
Cc1ccc(C(C(=O)NCC2CCCO2)N(C(=O)c2snc(C(N)=O)c2N)c2ccccc2F)o1 (centres undefined),2.7,6.5,-0.3,19.1*
CSc1ccc(/C=N/Nc2nc(C)cc(C)n2)cc1,28.5,0.6,-2.0,-1.3
Cc1ccc(S(=O)(=O)N(CC(=O)N2CCCCCC2)c2ccccc2F)cc1,2.9,1.4,2.4,-0.6
Cc1ccc(CNC(=O)CCC2CCCN(Cc3c(C)nn(C(C)C)c3C)C2)o1 (centres undefined),-0.3,-3.2,0.2,0.9
C/C(=N\Nc1ccc(C(F)(F)F)cn1)c1ccc(S(=O)(=O)NCc2ccco2)cc1,-5.6,4.7,1.3,2.1
O=C(NNC(=O)C1C2CCC(C2)C1C(=O)O)c1ccc(Br)o1 (centres undefined),99.7*,1.3,.,5.1
CC(C)c1ccc(S(=O)(=O)NC2CCS(=O)(=O)C2)cc1 (centres undefined),-3.6,.,2.9,-0.7
CCCCc1c(O)nc(SCC(=O)Nc2cccc3ccccc23)n(-c2ccccc2OC)c1=O,83.1*,-5.7,-0.1,4.0
O=C(NCCc1ccccc1Cl)C1CCC(=O)N(CC2CCCCC2)C1 (centres undefined),9.9,-9.9,0.1,1.4
CC(C)C(=O)NC(c1ccco1)c1ccc2cccnc2c1O (centres undefined),97.9*,30.3*,3.8,-1.3
Cc1coc2c1C(=O)C(=O)c1c-2ccc2c(C)cccc12,-9.5,.,5.8,94.2*
CCC(C)OC(=O)C[N+](C)(C)CCOC1CC2CCC1(C)C2(C)C (centres undefined),87.1*,-7.9,-0.1,-0.8
Cc1cccc(Nc2nnc(SCC(=O)Nc3cccnc3Cl)s2)c1,-0.9,16.4,-2.1,27.0*
Nc1nc(-c2cccs2)c(CC(=O)O)s1,-7.0,9.7,-11.7,-0.2
COc1ccc(NC(=O)Cn2c(=O)n(CC3CCCO3)c(=O)c3ccccc32)c(OC)c1 (centres undefined),-5.8,2.6,-4.1,0.6
O=C(NNC(=O)c1cccnc1)c1ccncc1,-2.6,-0.8,-0.8,-1.4
SMILES,Calb FLC,PfM18AAP inh,Rin1 Abl inh,CTSL1 counter
Cc1ccc(/C=C/C(=O)NN2CCN(C)CC2)cc1,6.4,-0.4,-0.7,4.0
Cc1c(C)n(CC(O)CN2CCCCC2)c2ccccc12 (centres undefined),-4.9,-2.9,-2.4,4.3
COc1cc(C(=O)NC(=S)NNC(=O)c2cnccn2)cc(OC)c1OC,38.2,9.9,-4.2,1.0
Cc1cc(C(=O)CSc2nnc(N)s2)c(C)n1C1CC1,-2.4,.,-2.9,-5.4
CC(C)(C)C(=O)Nc1ccccc1C(=O)N1CCCC1,3.5,-5.0,-1.9,17.4*
COc1ccc(/C=N\NC(=O)/C(=C\Nc2nccc(C)n2)NC(=O)c2ccccc2)cc1,4.9,4.9,1.2,20.1*
COc1ccc(C)cc1Nc1n[n+](-c2ccccc2)c(-c2ccc(OC)c(OC)c2OC)s1,91.5*,-1.0,-0.1,0.1
COc1ccc(NS(=O)(=O)c2cccc(C(=O)N(C)Cc3cccs3)c2)cc1,8.0,.,1.1,26.7*
N#C/C(=C\c1ccc(-c2cccc([N+](=O)[O-])c2)o1)c1nnc(N2CCOCC2)n1-c1ccccc1,6.6,-1.3,.,3.0
O=C(N/N=C\c1ccc([N+](=O)[O-])s1)c1cncc(Br)c1,107.6*,5.3,0.6,2.8
O=C(COC(=O)c1nc(Cl)ccc1Cl)Nc1ncc(Cl)cc1Cl,6.6,.,0.3,-8.7
Cc1cc[n+](-c2[nH]c(=O)sc2/C=N/NC([S-])=Nc2ccccc2)cc1C,45.7,32.4*,-4.6,8.5
CCc1cc(=S)n2c([nH]c3ccccc32)c1C#N,97.1*,-138.5,3.3,3.0
Cc1cc(C(=O)Nc2ccncc2)ccc1[N+](=O)[O-],-7.4,-1.1,1.1,4.4
CN1C(=O)c2ccc(C(=O)NC3CCCCC3)cc2C1=O,-5.8,-6.8,0.3,-5.4
Cc1ccc2c(c1)C(O)(CC(=O)/C=C/C=C/c1ccccc1)C(=O)N2 (centres undefined),-2.2,5.0,-2.9,21.1*
O=[N+]([O-])c1cc2cccnc2c2ncccc12,12.2,1.2,-4.3,7.2
O=C(CCSc1ccccn1)c1ccccc1,-5.7,55.0*,-2.2,19.1*
Nc1cc(S(=O)(=O)O)cc2ccc(S(=O)(=O)O)cc12,.,.,-0.3,.
Cc1ccc(C(=O)Nc2ccc(N3CCOCC3)nc2N2CCOCC2)cc1,8.4,28.4*,0.8,-1.0
CN1CCN(C(c2ccc(Br)cc2)c2cc(Cl)c3cccnc3c2O)CC1 (centres undefined),89.9*,2.0,4.0,0.7
O=C(Cc1cccs1)NNC(=S)NC(=O)c1ccccc1,31.4,34.8*,0.7,2.4
O=C(NC(=S)NNC(=O)c1cnccn1)c1ccc(Cl)cc1,94.4*,-3.5,-1.7,-1.8
CS(=O)(=O)NCCSCc1ccccc1,12.8,1.3,-3.1,19.0*
N/C(Cc1ccc(Cl)c(Cl)c1)=N\OC(=O)c1cccs1,101.4*,-3.3,-0.5,-3.1
SMILES,Calb FLC,PfM18AAP inh,Rin1 Abl inh,CTSL1 counter
O=[N+]([O-])c1ccc(N2CCN(Cc3ccc([N+](=O)[O-])o3)CC2)cc1,133.0*,12.0,-2.5,.
COc1ccc(CC2=CC(=O)c3ccccc3C2=O)cc1,33.6,-29.7,6.8*,13.8
Brc1ccc(N/N=C(/N=Nc2nn[nH]n2)c2ccccc2)cc1,123.6*,19.6,5.5,7.5
Brc1ccc(-c2cn3nc4c(nc3n2)CCCC4)cc1,-1.8,12.3,0.4,-2.7
O=C(/C=C/C=C/c1ccccc1)CC1(O)C(=O)N(CCc2ccccc2)c2ccccc21 (centres undefined),-1.8,3.7,-4.3,18.0*
C=CCSc1ncc(C(=O)OCC)c(N)n1,-40.1,-4.2,8.0,1.2
COc1ccc(-c2noc(CNC(=O)CCCN3C(=O)[C@H]4CC=CC[C@H]4C3=O)n2)cc1,.,-10.9,-1.1,-0.9
CN(C)CCN(C(=O)CCS(=O)(=O)c1ccccc1)c1nc2c(F)cccc2s1,-1.9,-15.2,-1.8,4.0
O=C1C=C(NCCN2CCOCC2)CC(c2ccccc2)C1 (centres undefined),-3.1,0.8,-1.3,0.3
COc1ccccc1NC(=O)COC(=O)c1cc(C)nc2ccccc12,.,.,-1.3,.
O=C1C=C(NCc2ccccc2)c2ccccc2C1=O,99.1*,7.2,-0.8,.
O=c1c(-c2ccc(Cl)cc2)cnc2n1CCS2,-24.4,-0.7,-3.3,-4.6
Cc1ccn2c(=O)nc(SCC(=O)N3CCCC3)nc2c1,2.6,.,2.7,17.1*
